According to PubChem BioAssay AID1159580 (chemical genetic matrix, 2015):
Among all 5,500 compounds or so, about 2,000 (36%) were called active. Inconclusive results (about 18%) are left out. Rule as the data show it: active = normalized growth mostly below about 0.91 (no sharp cut-off); inconclusive = no clear call, values can overlap the other calls; inactive = mostly above about 0.92. The list shows a part of the results.

Experiment: chemical genetic growth profiling, strain panel (AID 1159580);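 also: tested at 20 µM; growth read once vehicle control cultures reached saturation at 30 °C; 1 = growth at the plate median or of vehicle wells; lower values mean less growth of the strain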
Settings: S. cerevisiae deletion strains, growth OD

Measured: normalized growth

N#Cc1c(Cl)cccc1N1CCC(C(=O)NC(=O)Nc2ccc(Cl)cc2)CC1
inactive: locus YAL013W, strain DEP1, active compounds read low 0.998 | locus YBR229C, strain ROT2, active compounds read low 1.01 | locus YDL101C, strain DUN1, active compounds read low 1 | locus YDL134C, strain PPH21, active compounds read low 1.03 | locus YDR150W, strain NUM1, active compounds read low 1.04 | locus YEL061C, strain CIN8, active compounds read low 1.01 | locus YGR078C, strain PAC10, active compounds read low 1.01 | locus YHR030C, strain SLT2, active compounds read low 1.04 | locus YHR087W, strain rtc3, active compounds read low 1.02 | locus YJL187C, strain SWE1, active compounds read low 1.01 | locus YJR043C, strain POL32, active compounds read low 1 | locus YJR075W, strain HOC1, active compounds read low 1.05 | locus YLR039C, strain RIC1, active compounds read low 1.01 | locus YLR058C, strain SHM2 (second series), active compounds read low 1.03 | locus YLR085C, strain ARP6, active compounds read low 1.07 | locus YLR262C, strain YPT6, active compounds read low 0.998 | locus YML094W, strain GIM5, active compounds read low 1.04 | locus YMR219W, strain ESC1, active compounds read low 1.02 | locus YMR263W, strain SAP30, active compounds read low 1.01 | locus YMR307W, strain GAS1, active compounds read low 1.03 | locus YNL153C, strain GIM3, active compounds read low 1.01 | locus YNL298W, strain CLA4 (second series), active compounds read low 1.02 | locus YNL322C, strain KRE1, active compounds read low 1.01 | locus YNR030W, strain Alg12, active compounds read low 1.03 | locus YPL055C, strain LGE1, active compounds read low 1.1 | locus YPL241C, strain CIN2, active compounds read low 1.01 | locus YPR135W, strain CTF4, active compounds read low 1.04
